# Values joined by “and” are separate entries in the source; they are usually repeats but may differ in a detail not shown here. Equal entries are not always repeated. Compounds without any hit were thinned out: in the full panel of roughly 83,000, 20% have a hit.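 Results are percent growth after 48 hours of single-concentration exposure. 100 means growth as in untreated cells, lower positive values show inhibition; negative values down to -100 show cell death.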 Values without a mark were called inactive. Active and inactive are the calls of the source. The calls were made as follows: active = growth percent below 10; inactive = the rest.
# Assays:
# Experiment in all cases: NCI-60 one-dose screen, 48 h (100 = growth as untreated, 0 = no growth, -100 = all killed)
# Details in all cases: 10 µM unless noted
# NCI-H23 lung = system: NCI-H23 lung
# NCI-H226 lung = system: NCI-H226 lung
# NCI-H322M lung = system: NCI-H322M lung
# HOP-62 NSCLC = system: HOP-62 NSCLC
# NCI-H460 lung = system: NCI-H460 lung
# NCI-H522 lung = system: NCI-H522 lung
# A549/ATCC NSCLC = system: A549/ATCC NSCLC
# 786-0 renal = system: 786-0 renal
# COLO 205 colon = system: COLO 205 colon
# DU-145 prostate = system: DU-145 prostate
# K-562 leukemia = system: K-562 leukemia
# MALME-3M melanoma = system: MALME-3M melanoma
# MDA-MB-231 breast = system: MDA-MB-231 breast
# RXF 393 renal = system: RXF 393 renal
# SF-268 CNS = system: SF-268 CNS
# SF-295 CNS = system: SF-295 CNS
# SF-539 CNS = system: SF-539 CNS
# UACC-257 melanoma = system: UACC-257 melanoma
# M14 melanoma = system: M14 melanoma
# HOP-92 NSCLC = system: HOP-92 NSCLC
Compound,growth (NCI-H23 lung),growth (NCI-H226 lung) [%],growth (NCI-H322M lung),growth (HOP-62 NSCLC),growth (NCI-H460 lung),growth (NCI-H522 lung),growth (A549/ATCC NSCLC),growth (786-0 renal),growth (COLO 205 colon),growth (DU-145 prostate),growth (K-562 leukemia),growth (MALME-3M melanoma),growth (MDA-MB-231 breast),growth (RXF 393 renal),growth (SF-268 CNS),growth (SF-295 CNS),growth (SF-539 CNS),growth (UACC-257 melanoma),growth (M14 melanoma),growth (HOP-92 NSCLC)
O=C1/C(=C/c2ccccc2)CN(C(=O)C(Cl)Cl)C/C1=C\c1ccccc1,-56.5% (active),95.6,37.4%,75.2%,-29.7% (active),-0.507% (active),20.8%,-15.8% (active),-1.12% (active),-14.3% (active),2.57% (active),-38.5% (active),-3.43% (active),-35.2% (active),35.7%,-1.45% (active),-14.9% (active),25%,-27.6% (active),–
N#Cc1ccccc1OCC(=O)Nc1nc2c(s1)COc1ccccc1-2,99.3%,93.2,102%,105%,107%,103%,98.9%,102%,105%,114%,104%,107%,102%,101%,104%,79.5%,101%,112%,105%,–
Cc1nonc1-c1ccc2c(c1)OCO2,91.5% and 112%,94.3,113% and 124%,123% and 106%,106%,102% and 103%,90.6% and 98.2%,104% and 107%,114% and 140%,94.4% and 109%,101%,116% and 142%,96.8% and 110%,96.8% and 99.4%,89.9% and 95%,91.4% and 101%,111% and 95.7%,104% and 111%,110% and 108%,–
O=[N+]([O-])c1cc(C(F)(F)F)ccc1Sc1ccc(C(F)(F)F)cc1[N+](=O)[O-],63.1%,90.9,112%,94.6%,74.4%,77.9%,93.4%,103%,123%,64.4%,8.04% (active),61.9%,72.4%,93.1%,63%,106%,61.1%,76.3%,49%,–
Nc1nc(CSc2n[nH]c(N)n2)nc(Nc2ccccc2)n1,102%,101,97.8%,106%,103%,93.4%,102%,96%,109%,104%,99.1%,104%,105%,114%,93.1%,97.6%,102%,107%,105%,–
O=Nc1ccc(NO)c2ccccc12,90.6% and 68.3%,–,97.8% and 96.2%,103% and 90.5%,94.6% and 105%,93.3% and 69.5%,106% and 27.5%,104% and 96.9%,101% and 85.1%,107% and 98%,111% and 56.5%,118% and 69.6%,89% and 73.5%,114% and 97.2%,102% and 83.9%,99.3% and 121%,96.8% and 109%,104% and 52.4%,99.2% and 93.7%,95.1% and 92.9%
O/N=C(/c1ccccc1)c1ccc2c3c(cccc13)CC2,97.3% and 95.1%,100,106% and 102%,93.1% and 94.1%,87.6% and 96.7%,88.3% and 89.6%,73.8% and 94.4%,88.4% and 92.1%,117% and 103%,107% and 105%,42.4% and 34.2%,87.6% and 91.9%,82.7% and 82.1%,81.9% and 64.7%,105% and 94.6%,82.1% and 83.3%,111% and 90.5%,83.2% and 87.2%,95.3% and 90.9%,–
O=C(Nc1ncc(Cc2cccc(C(F)(F)F)c2)s1)c1ccc2c(c1)OCCO2,31.2%,21.3,54.1%,25.2%,6.46% (active),8.7% (active),17.2%,39.9%,-7.82% (active),15.1%,8.17% (active),50.1%,30.2%,19.6%,38.3%,8.97% (active),-0.654% (active),45.5%,21.6%,–
COc1cc(NC2CCCCC2O)c2nc(-c3ccc(Cl)cc3)ccc2c1 (stereo not given),84.2% and 98.5%,90,88.8% and 88.2%,109% and 108%,41.2% and 57.9%,65.7% and 89.5%,69% and 73.5%,42.4% and 77.6%,–,95.3% and 95%,44.8%,72.5% and 124%,44.6% and 78.1%,39.3% and 67.9%,77.5% and 84%,51.5% and 54.3%,105% and 93.9%,101% and 105%,45.8% and 79.9%,–

# Reference: PubChem BioAssay (NCI)
